Test results taken from PubChem BioAssay.
For some assays here: Measured potencies and affinities stand elsewhere. Active and inactive are the calls of the source. Unless noted, the rule behind the calls is not given here.

What was measured:
[1] = antimalarial activity against Dd2 strain (AID 2302;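 active = growth inhibition above 50% at the single 2 µM test dose, taken to imply half-maximal potency below 2 µM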;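 note: 0% = DMSO untreated growth and 100% = chloroquine plus artemisinin killed control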); conditions: P. falciparum Dd2 in RBCs, LDH growth readout, 72 h; at 2 µM; active compounds read high
[2] = target: L-lactate dehydrogenase (Plasmodium falciparum (isolate CDC / Honduras)) (UniProt Q27743); experiment: PfLDH activity inhibition – cell lysate, 3D7 strain, counter-screen for P. falciparum growth inhibition project (AID 2304);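 note: 0% = vehicle and 100% = reference inhibitor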; conditions: P. falciparum 3D7 crude extract, LDH APAD/NBT absorbance; at 2 µM; active compounds read high
[3] = inhibition of 3D7 malaria parasite growth – strain 3D7 (AID 2306);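 note: 0% = DMSO wells and 100% = chloroquine plus artemisinin control wells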; conditions: P. falciparum 3D7 erythrocytic growth, LDH absorbance, 72 h; at 2 µM; active compounds read high
[4] = target: Calcium-dependent protein kinase 1 (Plasmodium falciparum (isolate 3D7)) (UniProt P62344); experiment: PfCDPK1 kinase inhibitors, biochemical, TCAMS library (AID 1159585; cut-off not given, nearly all actives have IC50 up to about 0.98 µM;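 note: inhibitors leave more ATP so luminescence rises with inhibition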); conditions: recombinant PfCDPK1, Kinase-Glo ATP depletion luminescence
[5] = target: Plasmodium falciparum protein kinase 6 (PK6, PF3D7_1337100) (UniProt Q8IDW1); experiment: PfPK6 kinase inhibitors, biochemical, TCAMS library (AID 1159586); conditions: recombinant PfPK6, Kinase-Glo ATP depletion luminescence
[6] = target: Protein kinase 7 (PK7), Plasmodium falciparum 3D7 (PF3D7_0213400) (UniProt Q7YTF7); experiment: inhibition of Plasmodium PK7 catalytic activity – biochemical, TCAMS antimalarial set, Kinase-Glo luminescence (AID 1159587); conditions: recombinant PfPK7, Kinase-Glo ATP depletion luminescence
[7] = target: Calcium-dependent protein kinase 4 (Plasmodium falciparum (isolate 3D7)) (UniProt Q8IBS5); experiment: PfCDPK4 kinase inhibitors, biochemical, TCAMS library (AID 1159588; cut-off not given, nearly all actives have IC50 up to about 0.91 µM); conditions: recombinant PfCDPK4, Kinase-Glo ATP depletion luminescence
[8] = HepG2 cytotoxicity, primary screen, cytotoxicity control for P. falciparum antimalarial project, cell-based, ATP luminescence (AID 2303;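 active = inhibition above 50%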;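 note: 0% = DMSO wells and 100% = digitonin-killed cells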); conditions: HepG2 viability, 24-48 h, at 10 µM, active compounds read high

Sequence of Calcium-dependent protein kinase 1 (Plasmodium falciparum (isolate 3D7)) (P62344 whole entry, looked up): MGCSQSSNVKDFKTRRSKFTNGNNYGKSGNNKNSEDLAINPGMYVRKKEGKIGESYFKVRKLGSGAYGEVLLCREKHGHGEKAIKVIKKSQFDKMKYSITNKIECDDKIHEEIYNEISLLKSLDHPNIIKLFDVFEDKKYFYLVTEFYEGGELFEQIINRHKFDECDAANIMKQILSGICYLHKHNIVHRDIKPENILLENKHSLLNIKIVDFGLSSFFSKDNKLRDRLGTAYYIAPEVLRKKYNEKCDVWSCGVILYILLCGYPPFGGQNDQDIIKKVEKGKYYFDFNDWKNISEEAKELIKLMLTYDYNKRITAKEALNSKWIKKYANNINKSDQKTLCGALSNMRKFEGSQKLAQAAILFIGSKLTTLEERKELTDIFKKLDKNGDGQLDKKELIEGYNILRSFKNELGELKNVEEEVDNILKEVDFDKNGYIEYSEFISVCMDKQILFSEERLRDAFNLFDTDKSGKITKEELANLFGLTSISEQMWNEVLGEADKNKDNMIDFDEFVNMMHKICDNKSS
Sequence of Plasmodium falciparum protein kinase 6 (PK6, PF3D7_1337100) (Q8IDW1 1-305): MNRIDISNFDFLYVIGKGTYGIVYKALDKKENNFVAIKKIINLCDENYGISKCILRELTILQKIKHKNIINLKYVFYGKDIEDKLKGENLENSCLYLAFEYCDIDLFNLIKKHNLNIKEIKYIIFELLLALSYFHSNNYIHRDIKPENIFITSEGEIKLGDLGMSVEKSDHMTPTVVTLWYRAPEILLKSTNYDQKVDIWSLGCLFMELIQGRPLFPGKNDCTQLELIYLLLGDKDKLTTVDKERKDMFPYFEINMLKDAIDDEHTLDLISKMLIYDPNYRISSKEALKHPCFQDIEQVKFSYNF
Sequence of L-lactate dehydrogenase (Plasmodium falciparum (isolate CDC / Honduras)) (Q27743 whole entry, looked up): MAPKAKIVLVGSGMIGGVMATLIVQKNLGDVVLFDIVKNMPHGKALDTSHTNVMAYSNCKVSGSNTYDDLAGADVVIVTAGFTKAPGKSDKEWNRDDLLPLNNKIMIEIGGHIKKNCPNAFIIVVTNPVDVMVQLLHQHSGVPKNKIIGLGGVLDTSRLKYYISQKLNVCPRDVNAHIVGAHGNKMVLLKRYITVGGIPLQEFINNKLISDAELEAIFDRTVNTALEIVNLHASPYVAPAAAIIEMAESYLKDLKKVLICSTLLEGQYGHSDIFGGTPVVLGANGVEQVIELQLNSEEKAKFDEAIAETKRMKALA
Sequence of Calcium-dependent protein kinase 4 (Plasmodium falciparum (isolate 3D7)) (Q8IBS5 whole entry, looked up): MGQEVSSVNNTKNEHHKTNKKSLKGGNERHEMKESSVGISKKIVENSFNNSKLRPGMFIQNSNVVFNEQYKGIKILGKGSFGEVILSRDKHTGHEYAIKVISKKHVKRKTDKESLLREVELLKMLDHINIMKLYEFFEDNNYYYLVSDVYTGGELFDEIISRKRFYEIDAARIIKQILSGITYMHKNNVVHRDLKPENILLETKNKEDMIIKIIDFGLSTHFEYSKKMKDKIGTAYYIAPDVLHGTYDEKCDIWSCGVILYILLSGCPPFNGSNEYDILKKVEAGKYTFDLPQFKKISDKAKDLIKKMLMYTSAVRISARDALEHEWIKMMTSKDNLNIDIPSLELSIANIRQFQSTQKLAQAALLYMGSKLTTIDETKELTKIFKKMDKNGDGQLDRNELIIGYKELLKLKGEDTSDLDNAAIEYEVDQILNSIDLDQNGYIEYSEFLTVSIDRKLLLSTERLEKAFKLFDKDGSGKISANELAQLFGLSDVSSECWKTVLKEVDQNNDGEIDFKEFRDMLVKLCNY
Sequence of Protein kinase 7 (PK7), Plasmodium falciparum 3D7 (PF3D7_0213400) (Q7YTF7 1-343): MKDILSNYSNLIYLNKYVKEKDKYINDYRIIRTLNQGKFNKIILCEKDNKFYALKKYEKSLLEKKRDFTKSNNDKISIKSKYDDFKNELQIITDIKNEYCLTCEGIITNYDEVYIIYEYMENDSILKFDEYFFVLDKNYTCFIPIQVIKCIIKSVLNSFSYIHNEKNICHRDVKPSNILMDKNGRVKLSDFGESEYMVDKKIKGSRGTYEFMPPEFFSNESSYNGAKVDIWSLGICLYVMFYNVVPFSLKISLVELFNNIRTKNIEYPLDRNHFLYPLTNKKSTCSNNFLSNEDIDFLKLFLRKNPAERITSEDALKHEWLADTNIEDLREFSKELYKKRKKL

CC(=O)Oc1c(Br)c(C)nc(C)c1-c1ccc(Oc2ccc(OC(F)(F)F)cc2)cc1
inactive: inhibition [2] -4% | outcome [4] | outcome [5] | outcome [6] | outcome [7]
active: growth inhibition [1] 97% | growth inhibition [3] 98%

NC(N)=NC(=O)Nc1ccc(Cl)c([N+](=O)[O-])c1
active: growth inhibition [3] 97%
inactive: growth inhibition [1] 9% | inhibition [2] -8% | outcome [4] | outcome [5] | outcome [6] | outcome [7]

CN(C)C(=S)N=Nc1c(O)[nH]c2ccccc12
active: growth inhibition [1] 96% | growth inhibition [3] 95%
inactive: inhibition [2] 2% | outcome [4] | outcome [5] | outcome [6] | outcome [7]

CCCCNC(=O)C1CCCN(C(=O)c2ccc(O)c(-c3ccc(Cl)c(Cl)c3)c2)C1 (centres undefined)
inactive: inhibition [8] 3% | inhibition [2] 2% | outcome [4] | outcome [5] | outcome [6] | outcome [7]
active: growth inhibition [3] 83%

c1ccc2c3c([nH]c2c1)C(c1ccc2c(c1)CCO2)N(c1ncnc(N2CCN(CCCN4CCOCC4)CC2)n1)CC3 (centres undefined)
active: growth inhibition [3] 80%
inactive: inhibition [8] 37% | inhibition [2] -2% | outcome [4] | outcome [5] | outcome [6] | outcome [7]

Nc1nc(N)c2c(ccc3c2ccn3Cc2cccc(F)c2)n1
active: growth inhibition [1] 99% | growth inhibition [3] 101%
inactive: inhibition [2] -6% | outcome [4] | outcome [5] | outcome [6] | outcome [7]

Cc1cc(OCCCN2CCCC2)ccc1NC(=O)COc1ccc(Cl)cc1C(=O)c1cc(C#N)cc(C(F)(F)F)c1
active: growth inhibition [3] 85%
inactive: inhibition [8] 18% | inhibition [2] 2% | outcome [4] | outcome [5] | outcome [6] | outcome [7]

S=C(Nc1ccc(Cl)cc1)Nc1ccc(Nc2ccccc2)cc1
inactive: inhibition [8] 14% | inhibition [2] -4% | outcome [4] | outcome [5] | outcome [6] | outcome [7]
active: growth inhibition [3] 84%

O=C(NCCCCN1CCC(c2ccc3c(c2OCCOCCO)CCCC3)CC1)c1ccc(-c2ccc(C(F)(F)F)cc2)cc1
inactive: inhibition [8] 44% | inhibition [2] -5% | outcome [4] | outcome [5] | outcome [6] | outcome [7]
active: growth inhibition [3] 97%

CO/N=C(\C)c1ccc2c(c1)CCN(CCC1CCC(NC(=O)c3cccc(-c4noc(C)n4)c3)CC1)CC2 (centres undefined)
inactive: inhibition [8] 42% | inhibition [2] -1% | outcome [4] | outcome [5] | outcome [6] | outcome [7]
active: growth inhibition [3] 90%

Oc1ccc(CCNCCCCCNCCCc2ccc(Cl)cc2)cc1O
inactive: inhibition [8] 22% | inhibition [2] -3% | outcome [4] | outcome [5] | outcome [6] | outcome [7]
active: growth inhibition [3] 91%

COc1ccc(CN2CCN(CC(=O)Nc3cc(Cl)ccc3-n3cncn3)CC2)cc1F
active: growth inhibition [3] 93%
inactive: inhibition [8] 0% | inhibition [2] -1% | outcome [4] | outcome [5] | outcome [6] | outcome [7]

N=C(N)c1nc2ccccc2s1
inactive: inhibition [8] 1% | inhibition [2] -1% | outcome [4] | outcome [5] | outcome [6] | outcome [7]
active: growth inhibition [3] 87%

COc1cccc(-c2nc(Nc3ccncc3)c3ncn(C)c3n2)c1
active: growth inhibition [3] 94%
inactive: inhibition [8] 14% | inhibition [2] -1% | outcome [4] | outcome [5] | outcome [6] | outcome [7]

COc1ccc(NC(=O)c2ccc(-c3cccc(OCc4ccccc4)c3)cc2)cc1N1CCN(C)CC1
active: growth inhibition [3] 85%
inactive: inhibition [8] 29% | inhibition [2] -1% | outcome [4] | outcome [5] | outcome [6] | outcome [7]

CC(C)c1ccc2c(c1)C(=O)c1ccc(C(=O)O)cc1S2(=O)=O
active: growth inhibition [1] 83% | growth inhibition [3] 93%
inactive: inhibition [2] -4% | outcome [4] | outcome [5] | outcome [6] | outcome [7]

Nc1ncc(-c2ccc(S(=O)(=O)Nc3ccc(C(=O)N[C@@H](CCC(=O)O)C(=O)O)cc3)cc2)c(=O)[nH]1
active: growth inhibition [3] 99%
inactive: growth inhibition [1] 0% | inhibition [2] -3% | outcome [4] | outcome [5] | outcome [6] | outcome [7]

O=c1c2ccc(Sc3ccccn3)cc2n(-c2ccccc2)c2cc(Sc3ccccn3)ccc12
inactive: inhibition [2] -3% | outcome [4] | outcome [5] | outcome [6] | outcome [7]
active: growth inhibition [1] 70% | growth inhibition [3] 89%

Nc1nc2ccc(CNc3ccc(C(=O)N[C@@H](CCC(=O)O)C(=O)O)cc3)cc2c(=O)[nH]1
inactive: inhibition [8] 2% | inhibition [2] 3% | outcome [4] | outcome [5] | outcome [6] | outcome [7]
active: growth inhibition [3] 96%

CC(C)n1c(C(C)(C)C)cc2c3c(N)nc(N)nc3ccc21
inactive: inhibition [2] -3% | outcome [4] | outcome [5] | outcome [6] | outcome [7]
active: growth inhibition [1] 99% | growth inhibition [3] 100%

CCCCNCc1cc(Cl)c2ccccc2c1O
active: growth inhibition [1] 100% | growth inhibition [3] 102%
inactive: inhibition [2] 0% | outcome [4] | outcome [5] | outcome [6] | outcome [7]

CC(C)Cn1cc2c(ccc3nc(N)nc(N)c32)n1
inactive: growth inhibition [1] 2% | inhibition [2] -2% | outcome [4] | outcome [5] | outcome [6] | outcome [7]
active: growth inhibition [3] 97%

COc1cc2c(cc1C(F)(F)F)N(C(=O)Nc1ccc(Br)cn1)CC2
inactive: inhibition [8] 16% | inhibition [2] -3% | outcome [4] | outcome [5] | outcome [6] | outcome [7]
active: growth inhibition [3] 97%

CC(=O)Nc1ccc(OCCCCCOc2ccc(NC(C)=O)cc2Cl)c(Cl)c1
active: growth inhibition [3] 93%
inactive: growth inhibition [1] 0% | inhibition [2] -7% | outcome [4] | outcome [5] | outcome [6] | outcome [7]

CC(=O)Oc1c(Cl)c(C)nc(C)c1-c1ccc(Oc2ccc(OC(F)(F)F)cc2)cc1
inactive: inhibition [2] 5% | outcome [4] | outcome [5] | outcome [6] | outcome [7]
active: growth inhibition [1] 98% | growth inhibition [3] 97%

Nc1nc(N)c2c(Oc3ccc(Cl)c(Cl)c3)cccc2n1
inactive: growth inhibition [1] 22% | inhibition [2] -5% | outcome [4] | outcome [5] | outcome [6] | outcome [7]
active: growth inhibition [3] 95%

CC(C)CNC(=O)c1ccc(-c2cccc(CN3CCC(N4CCCC4)CC3)c2)nc1
inactive: inhibition [8] 4% | inhibition [2] -3% | outcome [4] | outcome [5] | outcome [6] | outcome [7]
active: growth inhibition [3] 81%

COc1ccc(NS(=O)(=O)c2ccc(Oc3nc(C)nc4sc5c(c34)CCCC5)cc2)cc1
inactive: inhibition [8] 5% | inhibition [2] -2% | outcome [4] | outcome [5] | outcome [6] | outcome [7]
active: growth inhibition [3] 96%

CC(CC1CCCCC1)NCc1ccccc1OCCC(=O)N1CCCC1C(N)=O (centres undefined)
inactive: inhibition [8] 5% | inhibition [2] 8% | outcome [4] | outcome [5] | outcome [6] | outcome [7]
active: growth inhibition [3] 97%

C=CC(C)C1OC(=O)c2cc(OC)cc(OC)c21 (centres undefined)
active: inhibition [8] 100% | growth inhibition [3] 100%
inactive: inhibition [2] -4% | outcome [4] | outcome [5] | outcome [6] | outcome [7]

Cc1ccccc1Oc1ccc(Nc2ccnc(Nc3cccc(C(N)=O)c3)n2)cc1C(F)(F)F
inactive: inhibition [8] 9% | inhibition [2] -1% | outcome [4] | outcome [5] | outcome [6] | outcome [7]
active: growth inhibition [3] 81%

COc1c(C2CCN(CCCCNC(=O)C=Cc3ccccc3C(F)(F)F)CC2)ccc2c1CCCC2
inactive: inhibition [2] -3% | outcome [4] | outcome [5] | outcome [6] | outcome [7]
active: inhibition [8] 98% | growth inhibition [3] 96%

O=C(Nc1ccc(C(F)(F)F)cc1)c1cc(Cl)cc2[nH]c(C(F)(F)F)nc12
inactive: inhibition [2] -1% | outcome [4] | outcome [5] | outcome [6] | outcome [7]
active: inhibition [8] 86% | growth inhibition [3] 102%

CC(C)CN1C(=O)C(c2ccc(F)c(F)c2)=C(O)C1c1ccccc1 (centres undefined)
active: growth inhibition [3] 94%
inactive: inhibition [8] 0% | inhibition [2] -7% | outcome [4] | outcome [5] | outcome [6] | outcome [7]

O=C(CN1C(=O)CC1S(=O)(=O)Cc1ccco1)NCCCCCCc1ccc(F)cc1 (centres undefined)
active: growth inhibition [3] 95%
inactive: inhibition [8] -2% | inhibition [2] -4% | outcome [4] | outcome [5] | outcome [6] | outcome [7]

COc1cc(OC)cc(C(=O)Nc2nc(-c3ccc(NC(=O)c4ccccc4)cc3)cs2)c1
inactive: inhibition [8] 16% | inhibition [2] -1% | outcome [4] | outcome [5] | outcome [6] | outcome [7]
active: growth inhibition [3] 88%

COc1cc(CCNCC(O)c2ccc([N+](=O)[O-])c(OCc3ccccc3)c2)cc(OC)c1OC (centres undefined)
active: growth inhibition [3] 98%
inactive: inhibition [8] 11% | inhibition [2] -3% | outcome [4] | outcome [5] | outcome [6] | outcome [7]

COc1cc2ncnc(Nc3ccc(OC(F)(F)c4ccccc4)cc3)c2cc1OC
active: growth inhibition [3] 91%
inactive: inhibition [8] 14% | inhibition [2] 2% | outcome [4] | outcome [5] | outcome [6] | outcome [7]

COc1cccc(-c2cc3c(NCc4ccncc4)nccc3s2)c1
inactive: inhibition [8] 0% | inhibition [2] -2% | outcome [4] | outcome [5] | outcome [6] | outcome [7]
active: growth inhibition [3] 87%

Cc1cc2c(cc1C(F)(F)F)N(C(=O)Nc1ccc(C(=O)NCCN3CCCC3)cc1)CC2
active: growth inhibition [3] 100%
inactive: inhibition [8] 10% | inhibition [2] 3% | outcome [4] | outcome [5] | outcome [6] | outcome [7]

CCS(=O)(=O)c1ccc(/C(=N/OC)c2ccc[nH]2)cc1
inactive: inhibition [8] -6% | inhibition [2] -2% | outcome [4] | outcome [5] | outcome [6] | outcome [7]
active: growth inhibition [3] 85%

O=C(NNC(=O)c1ccc(CN2CCC(c3nc4ccccc4[nH]3)CC2)cc1)Nc1ccc(Oc2ccccc2)cc1
active: growth inhibition [3] 86%
inactive: inhibition [8] -2% | inhibition [2] 0% | outcome [4] | outcome [5] | outcome [6] | outcome [7]

O=C(NCCCCN1CCC(c2ccc3c(c2OCCCO)CCCC3)CC1)c1ccc(-c2ccc(C(F)(F)F)cc2)c(CO)c1
active: inhibition [8] 66% | growth inhibition [3] 95%
inactive: inhibition [2] 4% | outcome [4] | outcome [5] | outcome [6] | outcome [7]

COc1cc(Cc2cnc(N)nc2N)ccc1OCc1csc(-c2ccc(Cl)cc2)n1
active: growth inhibition [3] 93%
inactive: inhibition [8] 39% | inhibition [2] 2% | outcome [4] | outcome [5] | outcome [6] | outcome [7]

O=C(O)CCSc1ncnc2nc[nH]c12
active: growth inhibition [3] 103%
inactive: inhibition [8] 7% | inhibition [2] 6% | outcome [4] | outcome [5] | outcome [6] | outcome [7]

Cc1ccc(-n2c(C)cc(C(=O)CN3C(=O)NC(Cc4ccccc4)C3=O)c2C)cc1 (centres undefined)
active: growth inhibition [3] 82%
inactive: inhibition [8] -11% | inhibition [2] 3% | outcome [4] | outcome [5] | outcome [6] | outcome [7]

CCn1c(-c2nonc2N)nc2c(-c3cccc(NC(=O)NCc4ccccc4)c3)ncc(OCCCN)c21
active: growth inhibition [3] 99%
inactive: inhibition [8] 5% | inhibition [2] -7% | outcome [4] | outcome [5] | outcome [6] | outcome [7]
